The list is not random: actives were taken first. Their share in the collection is about 6%.
D1 PAM = Potentiators of Human D1 Dopamine Receptor: qHTS; D(1A) dopamine receptor (Homo sapiens), P21728; HEK293 TREx D1 cells, calcium flux, dopamine EC20 potentiation; potentiation, % at 10 µM; hit rate 0.036% among 360,000; in the data active = potentiation above about 30%; also: 0% is about no effect
Target sequence (P21728 whole entry, looked up): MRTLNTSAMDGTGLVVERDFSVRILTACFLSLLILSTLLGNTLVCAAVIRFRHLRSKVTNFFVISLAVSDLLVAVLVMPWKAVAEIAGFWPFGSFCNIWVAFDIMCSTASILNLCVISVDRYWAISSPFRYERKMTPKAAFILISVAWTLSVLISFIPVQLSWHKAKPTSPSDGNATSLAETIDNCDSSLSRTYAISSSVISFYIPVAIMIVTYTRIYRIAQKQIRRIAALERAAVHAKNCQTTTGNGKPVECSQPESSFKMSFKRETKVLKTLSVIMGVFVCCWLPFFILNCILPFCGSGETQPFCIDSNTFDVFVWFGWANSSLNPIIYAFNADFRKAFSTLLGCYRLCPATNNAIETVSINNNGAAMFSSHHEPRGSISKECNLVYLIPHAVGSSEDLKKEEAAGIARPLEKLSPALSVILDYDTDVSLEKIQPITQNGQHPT
DRD3 agonist = qHTS of D3 Dopamine Receptor Agonist: qHTS | D3R DiscoveRx beta-arrestin cells, luminescence, 90 min | D(3) dopamine receptor (Homo sapiens), P35462 | max activation, % | hit rate 0.58% among 410,000; in the data active = max activation above about 30%; also: 0% is about no effect
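Cells at 1500/well, incubated overnight, then treated with pinned compounds (dopamine as control) for 90 min at 37 degrees C. DiscoveRx reagent added for 30 - 60 minutes at room temperature; luminescence read.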
DRD3 antagonist = qHTS of D3 Dopamine Receptor Antagonist: qHTS; D(3) dopamine receptor (Homo sapiens), P35462; D3R cells, DiscoveRx beta-arrestin luminescence, antagonist mode; active compounds read low; max response, negative = inhibition, %; hit rate 2.5% among 360,000; AID 652054, 2013; in the data active = max response below about -50%; also: % is scaled to controls: 0 for no effect and ±100 for the full control effect
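Cells plated overnight at 1500 cells/well, then exposed to library compounds with dopamine controls for 90 minutes at 37 degrees C. DiscoveRx reagent added for 30–60 minutes at room temperature; luminescence read, quantitative HTS format.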
D1 agonist = Allosteric Agonists of the Human D1 Dopamine Receptor: qHTS; activation, % at 2 µM; HEK293 T-REx D1 cells, calcium flux, agonist mode; hit rate 1% among 360,000; in the data active = activation above about 30%; also: 0% is about no effect
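Agonism was scored from calcium flux recorded over 180 s (1 read/s) after pintool compound addition, following a 10-cycle baseline. Cells were inducible force-coupled HEK293 TREx D1, plated overnight at 30 C and loaded with no-wash calcium dye.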
D1 antagonist = Antagonist of Human D 1 Dopamine Receptor: qHTS. hit rate 3.2% among 360,000. activity change, negative = inhibition, % at 10 µM. HEK293 TREx D1 cells, calcium flux, dopamine EC80; active compounds read low. D(1A) dopamine receptor (Homo sapiens), P21728; in the data active = activity change below about -30%; also: % is scaled to controls: 0 for no effect and ±100 for the full control effect
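Allosteric or orthosteric antagonism assessed as attenuation of the calcium response to EC80 dopamine, added 180 s after compound, in induced HEK293 Trex D1 cells loaded with no-wash calcium dye.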
Numbers without * were called inactive.

Results for Cc1cc(OC(C)C(=O)N(Cc2ccco2)Cc2ccco2)cc(C)c1Cl (configuration not stated) ?
D1 PAM: 0; DRD3 agonist: 10; D1 agonist: 4; D1 antagonist: -6

Results for Cc1nn(-c2ccccc2)c2sc(C(=O)NC3CCCCC3)cc12 ?
D1 PAM: -3; DRD3 agonist: -10; DRD3 antagonist: 2; D1 agonist: 2; D1 antagonist: -52*

Results for COc1ccccc1N1CCN(CC(O)COc2ccc3c(c2)OCO3)CC1 (configuration not stated) ?
D1 PAM: -3; DRD3 agonist: -14; DRD3 antagonist: -103*; D1 agonist: 10; D1 antagonist: 30

What do the screens show for `N#Cc1c(N)nc(SCc2ccncc2)c(C#N)c1-c1cccs1`?
D1 PAM: -4; DRD3 agonist: 23; DRD3 antagonist: 38; D1 agonist: 4; D1 antagonist: -34*

How did CCn1cc(/C=C(\NC(=O)c2cc(OC)c(OC)c(OC)c2)C(=O)NCCCn2ccnc2)c2ccccc21 do in these assays?
D1 PAM: 0; DRD3 agonist: -9; D1 agonist: 22; D1 antagonist: -2

What do the screens show for `CCn1ncc(Br)c1C(=O)Nc1ccccc1OC`?
D1 PAM: -10; DRD3 agonist: 4; DRD3 antagonist: 4; D1 agonist: 1; D1 antagonist: -14

Results for CC(=O)C1=C(C)N(Cc2ccccc2)C(=O)N[C@H]1CCc1ccccc1 ?
D1 PAM: -3; DRD3 agonist: 13; DRD3 antagonist: -14; D1 agonist: 16; D1 antagonist: -31*

What do the screens show for `O=C(Nc1ccc(N2CCN(Cc3ccccc3)CC2)cc1)c1ccco1`?
D1 PAM: -4; DRD3 agonist: -9; DRD3 antagonist: 1; D1 agonist: 4; D1 antagonist: -30*

How did CC[C@@H](C)[C@@H](C(=O)N1CCN(C(=O)OC(C)(C)C)CC1)n1cc(CCCCNC(=O)OC(C)(C)C)nn1 do in these assays?
D1 PAM: -4; DRD3 agonist: 53*; DRD3 antagonist: 142; D1 agonist: 0; D1 antagonist: -7

Results for CCNC(=O)C1(C)CCCN1C(=O)c1cnc2ccccc2n1 (configuration not stated) ?
DRD3 agonist: -3; DRD3 antagonist: -58*

Results for C[C@@H]1O[C@H](C2CCCC2)Cc2[nH]c(=S)[nH]c(=O)c21 ?
DRD3 agonist: -15; DRD3 antagonist: -24

What do the screens show for `O=S(=O)(c1ccc2c(c1)OCCO2)N1CCC(n2cnc3cc(F)ccc32)CC1`?
D1 PAM: -8; DRD3 agonist: -5; DRD3 antagonist: 5; D1 agonist: 7; D1 antagonist: -46*

Results for O=C1NCCN(Cc2ccc(F)cc2)C1=O ?
D1 PAM: -1; DRD3 agonist: 8; D1 agonist: -2; D1 antagonist: -41*

What do the screens show for `COC(=O)c1cc2sccc2n1Cc1nc(-c2cccc(Br)c2)oc1C`?
D1 PAM: 0; DRD3 agonist: -6; D1 agonist: 1; D1 antagonist: 15

How did CC1SC(=NC(=O)C(C)N2C(=O)c3ccccc3C2=O)NC1=O (configuration not stated) do in these assays?
D1 PAM: -4; DRD3 agonist: 1; DRD3 antagonist: 0; D1 agonist: 0; D1 antagonist: -34*

What do the screens show for `O=C(COc1cccc(Cl)c1)Nc1ccc(N2CCOCC2)cc1`?
D1 PAM: -10; DRD3 agonist: 7; DRD3 antagonist: -9; D1 agonist: 1; D1 antagonist: -37*

How did COC(=O)C(NC(=O)CC(C)C)(Nc1nc2c(s1)CCCC2)C(F)(F)F (configuration not stated) do in these assays?
D1 PAM: -2; DRD3 agonist: 2; D1 agonist: 1; D1 antagonist: -11

How did CC(C)N1CCN(Cc2ccncc2)CC1CCO (configuration not stated) do in these assays?
D1 PAM: -4; DRD3 agonist: -2; DRD3 antagonist: 1; D1 agonist: 3; D1 antagonist: 4

How did CCOc1ccc(S(=O)(=O)NCc2cccn2Cc2cccc(C)c2)cc1 do in these assays?
D1 PAM: 1; DRD3 agonist: 1; D1 agonist: 4; D1 antagonist: 8

What do the screens show for `Cn1c(=O)n(C)c2cc(NC(=O)COc3ccc(Cl)cc3)ccc21`?
D1 PAM: -6; DRD3 agonist: 5; DRD3 antagonist: 24; D1 agonist: 18; D1 antagonist: -33*

How did COc1cc(Cl)ccc1OC1(C)CCN(Cc2ccc(SC)cc2)C1 (configuration not stated) do in these assays?
DRD3 agonist: -16; DRD3 antagonist: -70*

How did Cc1cc(NC(=O)OC(C)(C)C)c(-n2nnnc2C(C(=O)c2ccccc2)N2CCOCC2)cc1C (configuration not stated) do in these assays?
DRD3 agonist: -10; DRD3 antagonist: -19

What do the screens show for `COc1cc(NC(=O)CCN2CCN(c3ccccc3)CC2)cc(OC)c1`?
D1 PAM: -3; D1 agonist: 3; D1 antagonist: 2

Results for O=c1c2sc3ccccc3c2n(Cc2cccc(C(F)(F)F)c2)c(=O)n1Cc1ccco1 ?
D1 PAM: -2; DRD3 agonist: -8; D1 agonist: 3; D1 antagonist: -14

What do the screens show for `COc1ccc(-c2nc(CCNC(=O)c3ccccc3)cs2)cc1OC`?
D1 PAM: -7; DRD3 agonist: -11; D1 agonist: 0; D1 antagonist: 5

Results for COc1ccc(Cc2n[nH]c(=S)n2-c2cc(C)ccc2C)cc1OC ?
DRD3 agonist: -2; DRD3 antagonist: -7

What do the screens show for `N#Cc1ccccc1C[C@H](N)C(=O)NC[C@H]1O[C@@H](n2cnc3c(N)ncnc32)[C@H](O)[C@@H]1O`?
DRD3 agonist: 1; DRD3 antagonist: 7

What do the screens show for `CCCCN(CC)C(=O)CSc1nc2n[nH]c(C)c2c(=N)n1-c1ccc(CC)cc1`?
D1 PAM: 4; DRD3 agonist: -6; D1 agonist: 4; D1 antagonist: -16

Results for Cc1ccc2[nH]c3c(=O)n(CC(=O)Nc4ccccc4N4CCN(C)CC4)ncc3c2c1 ?
D1 PAM: -9; DRD3 agonist: -18; DRD3 antagonist: -55*; D1 agonist: 1; D1 antagonist: 10

What do the screens show for `Cc1ccc(CCNC(=O)CS(=O)Cc2nc(-c3ccccc3C)oc2C)cc1` (configuration not stated)?
D1 PAM: -3; DRD3 agonist: -1; D1 agonist: 2; D1 antagonist: -10
